Data from PubChem BioAssay AID2284205 (EPA ToxCast).
Active and inactive are the calls of the source. How the source made its calls: active means hit-call score of the fitted dose curve at least 0.9, where 1 is the maximum; inactive means score below 0.9.

Target: Peroxisome proliferator-activated receptor gamma (Homo sapiens) (UniProt P37231)
Experiment: ERF_TW_NR_hPPARG: Eurofins (ERF) Nuclear Receptor (NR) Radioligand Binding LeadHunter Assay for human Peroxisome Proliferator-activated Receptor gamma (PPARg) Agonism, conducted at Taiwan lab site
Description: ERF_TW_NR_hPPARG is a biochemical, single-readout assay that uses extracted gene-proteins in a cell-free assay. Measurements were taken 24 hour after chemical dosing in a 96-well plate. See PPARgamma Human NHR Binding (Agonist Radioligand) Assay, Panlabs.ERF_TW_NR_hPPARG is an assay component calculated from the ERF_TW_NR_hPPARG assay. It is designed to measure radioligand binding using a type of binding reporter as detected by scintillation counting with radiometry technology.Data from the assay component ERF_TW_NR_hPPARG was analyzed at the assay endpoint, ERF_TW_NR_hPPARG, in the positive analysis fitting direction relative to DMSO as the negative control and baseline of activity. Using a type of binding receptor, gain-of-signal activity can be used to understand changes in binding receptor as they relate to gene PPARG.To generalize the intended target to other relatable targets, this assay endpoint is annotated to the nuclear receptor intended target family, where the subfamily is non-steroidal.
Human recombinant PPARgamma-LBD expressed in insect cells are used in modified Tris-HCl buffer pH 7.2. A 0.03 ug aliquot is incubated with 5 nM [3H]Rosiglitazone and 1 ug anti-GST antibody for 24 hours at 4C. Non-specific binding is estimated in the presence of 10 uM rosiglitazone. Receptors are counted to determine [3H]Rosiglitazone specifically bound. […]

Sequence of Peroxisome proliferator-activated receptor gamma (Homo sapiens) (P37231 whole entry, looked up): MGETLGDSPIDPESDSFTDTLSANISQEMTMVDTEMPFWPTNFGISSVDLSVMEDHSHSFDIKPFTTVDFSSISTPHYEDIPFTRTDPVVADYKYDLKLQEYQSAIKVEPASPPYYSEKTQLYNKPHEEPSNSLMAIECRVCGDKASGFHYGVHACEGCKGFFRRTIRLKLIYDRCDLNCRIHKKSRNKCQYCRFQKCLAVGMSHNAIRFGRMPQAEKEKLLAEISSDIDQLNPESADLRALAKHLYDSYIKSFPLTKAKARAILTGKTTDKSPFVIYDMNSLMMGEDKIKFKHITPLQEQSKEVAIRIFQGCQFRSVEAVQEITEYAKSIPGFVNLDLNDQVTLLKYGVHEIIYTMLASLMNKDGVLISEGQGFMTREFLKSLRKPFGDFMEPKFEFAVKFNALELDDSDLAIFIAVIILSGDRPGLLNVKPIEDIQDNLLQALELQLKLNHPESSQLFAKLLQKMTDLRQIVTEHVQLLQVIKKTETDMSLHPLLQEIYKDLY

| Compound | AC50 |
| --- | --- |
| COC(=O)C(F)(F)C(F)(F)OC(F)(C(F)(F)F)C(F)(F)OC(F)=C(F)F (configuration not stated) | 3.72 µM (active) |
| O=C(O)C(F)(F)C(F)(F)C(F)(F)C(F)(F)C(F)(F)C(F)(F)C(F)(F)C(F)(F)F | 18.6 µM (active) |
